# Source: PubChem BioAssay
# H9c2 protect: cardioprotection against H2O2-induced cell death, primary screen, uHTS, H9c2 cells, ATPLite luminescence. H9c2 cardiomyocytes, H2O2 injury protection, 2 h. 360,000 compounds, 0.63% hits. protection from H2O2 cell death, % at 20 µM;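 active = compounds giving at least 50% protection of heart cells from peroxide-induced death in the single-dose screen, raw or plate-pattern-corrected value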;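 also: 0% = DMSO wells with peroxide and 100% = DMSO wells without peroxide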
# Jurkat NFkB inh: inhibitors of induced NF-kB luciferase reporter, primary screen, TCR NF-kB activation inhibitor project, cell-based, luminescence, uHTS. inhibition, % at 4 µM. AID 435003, 2010. 330,000 compounds, 0.53% hits. Jurkat, PMA/ionomycin-induced NF-kB luciferase reporter; in the data active = inhibition above about 50%
# 697 NFkB inh: inhibitors of PMA/ionomycin-induced NF-kB reporter, 697 cells, primary screen, B-cell NF-kB inhibitor project, cell-based, luminescence, uHTS. 697 B-cell NF-kB luciferase reporter, 16 h. inhibition, % at 4 µM. 330,000 compounds, 0.33% hits; in the data active = inhibition above about 35%
# NR2F2 inh: NR2F2 transcriptional activity inhibitors, primary screen, cell-based, luciferase reporter, HEK293T, luminescence. COUP transcription factor 2 (Homo sapiens), P24468. HEK293T NGFI-A luciferase reporter. inhibition, % at 8.6 µM. 370,000 compounds, 0.7% hits. AID 686940, 2013;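 active = inhibition above a per-plate cutoff, mean inhibition of test wells between control levels plus 3 SD, cut at about 38% in these data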;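 also: cells cotransfected with COUP-TFII expression vector driving the NGFI-A reporter; 0% = median of COUP-TF2 test wells and 100% = reporter-only cells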
# Target sequence (P24468 whole entry, looked up): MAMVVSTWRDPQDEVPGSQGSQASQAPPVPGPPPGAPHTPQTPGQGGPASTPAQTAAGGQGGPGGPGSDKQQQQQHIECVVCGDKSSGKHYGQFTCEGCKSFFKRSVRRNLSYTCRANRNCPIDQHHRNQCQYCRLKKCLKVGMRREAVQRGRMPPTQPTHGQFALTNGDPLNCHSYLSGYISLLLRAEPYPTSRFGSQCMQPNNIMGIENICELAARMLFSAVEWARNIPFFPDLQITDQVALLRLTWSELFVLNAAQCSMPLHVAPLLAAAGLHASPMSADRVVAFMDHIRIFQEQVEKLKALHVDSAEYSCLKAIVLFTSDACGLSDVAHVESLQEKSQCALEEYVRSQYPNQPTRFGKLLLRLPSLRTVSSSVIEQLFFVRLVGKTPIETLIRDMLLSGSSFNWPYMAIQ
# Gli-Sufu block: Gli-Sufu pathway antagonists, primary screen, luciferase luminescence, Sufu-KO-LIGHT cells, uHTS; Sufu-KO-LIGHT fibroblasts, Gli luciferase reporter luminescence; inhibition, % at 5 µM; 340,000 compounds, 0.74% hits; AID 588413, 2011;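 active = inhibition above about 55%, limit read from the data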;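 also: 0% = DMSO-treated cells and 100% = wells with medium but no cells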
# TAG inh: inhibitors of triacylglycerol accumulation, primary screen, cell-based, uHTS, fluorescence, H9c2; AID 651582, 2012; H9c2 cells, Nile Red lipid (TAG) fluorescence; cells loaded with 200 µM oleic acid; inhibition, % at 12.5 µM; 230,000 compounds, 0.66% hits;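 active = pattern-corrected inhibition of lipid staining of at least 50% with the nuclear-stain viability signal not falling by more than 50%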;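 also: 0% = DMSO wells and 100% = triacsin C control wells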
# Gli antag conf: Gli-SUFU pathway antagonists, confirmation, single concentration, luciferase luminescence, Sufu-KO-LIGHT cells; shares compounds with Gli-Sufu block; Gli luciferase reporter; inhibition, % at 5 µM; 2,500 compounds, 40% hits;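 active = mean inhibition at 5 µM reaching about 45%, limit read from the data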;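 also: plate controls were DMSO-treated cells for no effect and wells lacking cells for full effect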
# SufuKO cytotox: cytotoxicity in Sufu-KO-LIGHT cells, confirmation, cytotoxicity control for Gli-SUFU antagonist project, cell-based, ATP luminescence, single concentration; shares compounds with Gli-Sufu block; cytotoxicity, % at 5 µM; 2,500 compounds, 32% hits; AID 651994, 2013;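 active = mean cytotoxicity at 5 µM above about 25%, limit read from the data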;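 also: cells exposed to compound overnight for roughly 16 to 18 hours; plate controls were DMSO wells with cells for no effect and medium without cells for full effect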
# Wnt3a cs: Wnt3a reporter signal inhibition, confirmation, counter-screen for Gli-SUFU antagonist project, Wnt-LIGHT cells, luminescence, single concentration; shares compounds with Gli-Sufu block; Wnt3a-driven luciferase reporter; inhibition, % at 6.25 µM; 2,500 compounds, 20% hits;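 active = mean inhibition above about 25%, limit read from the data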
# Numbers without * were called inactive; nt = no result shown. Only some compounds are listed: those with a hit (about 2.6% of all), similar ones and a draw of the others.
SMILES,H9c2 protect,Jurkat NFkB inh,697 NFkB inh,NR2F2 inh,Gli-Sufu block,TAG inh,Gli antag conf,SufuKO cytotox,Wnt3a cs
COc1ccc(CN(C)C(=O)COC(=O)c2c(-c3ccccc3Cl)noc2C)cc1,12.0,9.2,-11.9,-14.9,54.6,-10.9,21.9,0.6,0.2
CC(=O)NC(Cc1ccccc1C)C(=O)NC1CCN(C(=O)NCc2ccccc2)CC1 (stereo not drawn),0.6,10.0,17.6,2.1,58.4*,nt,21.8,1.8,-1.8
Cc1cc(Cl)ccc1NC(=S)NCCc1ccc(Cl)cc1,-15.4,-0.4,-0.9,8.7,28.2,nt,nt,nt,nt
Cc1cc(NC(=O)CSc2cc(Cl)ccc2Cl)n(-c2ccccc2)n1,-0.4,12.3,-1.3,6.6,52.5,nt,22.4,7.0,-4.6
Cc1ccsc1C1C(C#N)=C(N)Oc2n[nH]c(C)c21 (stereo not drawn),-1.0,0.2,19.8,-3.5,64.9*,0.6,20.9,3.4,9.9
COC(=O)c1[nH]c2c(c1C)C(=O)CC(c1ccccc1)C2 (stereo not drawn),-3.0,44.7,-49.8,-100.0,56.9*,nt,51.7*,53.4*,-23.8
COc1ccccc1NC(=O)CN(c1ccccc1)S(=O)(=O)c1ccccc1,-0.7,-8.8,-5.7,-8.2,52.6,9.2,25.4,3.0,-10.2
CCCn1cc(C(=O)Nc2ccc(Oc3cccnc3)cc2)c2ccccc21,nt,nt,nt,-7.9,nt,nt,nt,nt,nt
CCOC(=O)[C@@]12CN(C(=O)OC(C)(C)C)CC=C1N(Cc1ccc(OC)cc1)C(=O)[C@H]2CC(=O)NCC12CC3CC(CC(C3)C1)C2,nt,nt,nt,9.8,nt,nt,nt,nt,nt
Cc1ccc2[nH]c3c(N4CCN(Cc5ccccc5)CC4)ncnc3c2c1,-25.4,15.4,22.4,30.8,53.4,-107.4,53.4*,37.3*,-5.2
COc1ccc(N/N=C(\C#N)C(=N)N2CCCCC2)cc1,-10.9,-43.6,-53.8,-51.1,-57.0,0.8,nt,nt,nt
CN(CCCOC(=O)c1cc2ccccc2o1)C1CN(Cc2cn(Cc3ccc([N+](=O)[O-])cc3)nn2)S(=O)(=O)C1 (stereo not drawn),nt,nt,nt,-6.1,nt,nt,nt,nt,nt
COC(=O)[C@]12C[C@H](CC(=O)NCc3ccc(OC)c(OC)c3)C(=O)N(Cc3ccc4c(c3)OCO4)C1=C[C@H](C(C)C)O[C@@H]2C1CC1,nt,nt,nt,4.3,nt,nt,nt,nt,nt
CCN(C(=O)[C@@H](C1CC1)[C@@H](O)c1ccc(C(C)=O)cc1)c1ccccc1,nt,nt,nt,6.9,nt,nt,nt,nt,nt
O=C(O)CCN1C(=O)/C(=C/c2ccc(F)cc2F)SC1=S,nt,nt,nt,-20.5,nt,nt,nt,nt,nt
CC(C)c1ccc(C(O)Cc2nc3ccccc3n2C)cc1 (stereo not drawn),1.2,-43.1,-73.9,0.8,-3.1,-4.1,nt,nt,nt
CN(Cc1ccccc1)C(=O)OCc1cn(Cc2ccccc2)nn1,nt,nt,nt,-10.3,nt,nt,nt,nt,nt
NS(=O)(=O)c1ccc(CCNc2ccn3nc(-c4ccccc4)cc3n2)cc1,4.2,nt,nt,-19.6,nt,0.3,nt,nt,nt
CCC(C)OC(=O)C[N+](C)(C)CCOC1CC2CCC1(C)C2(C)C (stereo not drawn),-11.2,-0.5,-8.9,11.0,72.8*,nt,70.8*,35.7*,9.4
COc1cc2c(c(OC)c1OC)C1(CCCCC1)CC2NCC=C(C)C (stereo not drawn),nt,nt,nt,-10.9,nt,nt,nt,nt,nt
Cc1cc(S(=O)(=O)NCCc2ccccc2)ccc1-n1cnnn1,-7.4,3.4,-1.0,-8.5,19.6,nt,nt,nt,nt
O=C(CO)c1c[nH]c2ccccc12,-2.8,nt,nt,12.6,nt,nt,nt,nt,nt
COc1ccc(C2=Nn3c(nnc3-c3ccccc3)SC2)cc1OC,8.5,17.8,-4.9,-13.6,-2.5,nt,nt,nt,nt
CCN(CC)C(=O)CC[C@H]1CC[C@]2(CCCN(CC3CC3)C2)O1,nt,nt,nt,2.2,nt,nt,nt,nt,nt
CC1CCN(CC(=O)NCc2ccccc2)CC1,-7.8,-6.6,-1.1,-12.3,-2.4,nt,nt,nt,nt
SMILES,H9c2 protect,Jurkat NFkB inh,697 NFkB inh,NR2F2 inh,Gli-Sufu block,TAG inh,Gli antag conf,SufuKO cytotox,Wnt3a cs
CC(C)(C)n1nc(C2CC2)c(Br)c1NC(=O)c1ccccc1Cl,nt,nt,nt,-25.8,nt,nt,nt,nt,nt
CN1/C(=C\C=N\NC(=O)c2ccc(O)cc2)C(C)(C)c2ccccc21,-13.4,38.8,-6.2,-7.1,75.6*,nt,65.1*,25.5*,11.9
COC(=O)C1CN(C2CCCC2)CCS(=O)(=O)N1Cc1cn(Cc2ccccc2)nn1 (stereo not drawn),nt,nt,nt,1.6,nt,nt,nt,nt,nt
O=C(Cc1ncc(C(F)(F)F)cc1Cl)NCCc1ccccn1,1.3,11.1,17.5,12.5,55.1*,5.8,22.4,12.4,1.4
COc1cc2ncnc(NCCc3ccccc3)c2cc1OC,-28.9,24.5,9.1,2.1,60.1*,-30.8,31.8,-0.7,-26.5
O=C(CCl)N=c1sccn1Cc1cccc2ccccc12,-20.5,nt,nt,-4.8,95.8*,61.6*,33.4,15.1,-18.4
C#CCN1CC(N(C)CCOC(=O)CC2C=CCC2)CS1(=O)=O (stereo not drawn),nt,nt,nt,6.0,nt,nt,nt,nt,nt
COc1cccc(CN(C)CC2CCCN(CCc3ccccc3C)C2)c1 (stereo not drawn),4.6,-7.1,4.1,-4.4,60.6*,15.2,18.4,3.0,-16.7
O=C(O)Cc1ccc(NC(=O)c2ccc(NC(=O)c3ccco3)cc2)cc1,8.1,-8.0,5.5,-3.5,7.3,nt,nt,nt,nt
COc1cccc(/C=C/C(=O)NNC(=O)c2ccncc2)c1OC,3.3,-16.6,4.5,-19.7,-11.1,4.9,nt,nt,nt
CC(N=Cc1cc([N+](=O)[O-])ccc1O)c1ccccc1 (stereo not drawn),16.6,1.2,2.4,1.9,-6.1,nt,nt,nt,nt
COc1ccc(C2(O)CN(c3ccc(C)cc3)C3=[N+]2CCCC3)cc1 (stereo not drawn),-9.8,-8.0,7.3,-1.7,53.6,1.6,55.5*,33.0*,-0.3
COc1ccc2cc3cc(C(=O)N4CCN(C5CCCCC5)CC4)oc3nc2c1,-2.2,-0.1,18.8,nt,52.7,nt,25.6,35.6*,-23.4
COc1ccc(-c2c(-c3ccc4c(c3)OCO4)noc2C)cn1,-5.5,-1.6,-3.0,-30.4,-11.6,1.4,nt,nt,nt
CC(C)[C@H](NC(N)=O)C(=O)Nc1ccc(F)c(Cl)c1,7.1,0.1,1.7,10.2,53.2,2.9,3.6,0.5,-6.0
